# Reference: PubChem BioAssay AID1508601 (ICCB-Longwood Screening Facility, Harvard Medical School, 2020)
# The whole screen tested about 5,700 compounds, of which about 85 (1%) were called active. No stated cut-off is given here; in the data, active means p53-positive nuclei above about 36% (passing the limit was not always enough); inactive means the rest. Only a selection was taken, and actives are over-represented in it overall.
# Experiments:
# [1] = p53 stabilisation in HPV-positive human cells, imaging, p53-positive nuclei imaging, 24 h, 48 h (AID 1508601); conditions: 24/48 h
# [2] = target: Cellular tumor antigen p53 (Homo sapiens) (UniProt P04637); experiment: as above; conditions: 24/48 h, stronger effect = higher value
# [3] = measured here: cell number at 24 h, Library stock concentration: 80 uM
# [4] = measured here: cell number at 24 h, Library stock concentration: 400 uM
# [5] = measured here: cell number at 24 h, Library stock concentration: 2 mM
# [6] = measured here: cell number at 24 h, Library stock concentration: 3.33 mM
# [7] = measured here: cell number at 24 h, Library stock concentration: 10 mM
# [8] = measured here: cell number at 24 h, concentration not given here
# [9] = measured here: cell number at 48 h, Library stock concentration: 80 uM
# [10] = measured here: cell number at 48 h, Library stock concentration: 400 uM
# [11] = measured here: cell number at 48 h, Library stock concentration: 2 mM
# [12] = measured here: cell number at 48 h, Library stock concentration: 3.33 mM
# [13] = measured here: cell number at 48 h, Library stock concentration: 10 mM
# [14] = measured here: cell number at 48 h, concentration not given here
# [15] = Library stock concentration: 80 uM
# [16] = Library stock concentration: 400 uM
# [17] = Library stock concentration: 2 mM
# [18] = Library stock concentration: 3.33 mM
# [19] = Library stock concentration: 10 mM
# [20] = measured here: p53 positive nuclei at 24 h, Library stock concentration: 80 uM
# [21] = measured here: p53 positive nuclei at 24 h, Library stock concentration: 400 uM
# [22] = measured here: p53 positive nuclei at 24 h, Library stock concentration: 2 mM
# [23] = measured here: p53 positive nuclei at 24 h, Library stock concentration: 3.33 mM
# [24] = measured here: p53 positive nuclei at 24 h, Library stock concentration: 10 mM
# [25] = measured here: p53 positive nuclei at 24 h, concentration not given here
# Sequence of Cellular tumor antigen p53 (Homo sapiens) (P04637 whole entry, looked up): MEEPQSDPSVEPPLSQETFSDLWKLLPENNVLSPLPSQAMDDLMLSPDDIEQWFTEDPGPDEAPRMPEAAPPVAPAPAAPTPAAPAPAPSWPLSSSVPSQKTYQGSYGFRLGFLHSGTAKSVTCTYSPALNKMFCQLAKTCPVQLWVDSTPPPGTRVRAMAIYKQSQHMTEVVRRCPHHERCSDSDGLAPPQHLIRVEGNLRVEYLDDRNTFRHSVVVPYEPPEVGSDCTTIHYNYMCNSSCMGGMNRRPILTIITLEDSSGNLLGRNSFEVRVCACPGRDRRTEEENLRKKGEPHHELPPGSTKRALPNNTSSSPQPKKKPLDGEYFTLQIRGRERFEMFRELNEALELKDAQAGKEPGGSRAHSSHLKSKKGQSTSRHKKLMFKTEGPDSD
structure (smiles),measurement,setting,value
COc1cc(C(=O)NS(=O)(=O)c2ccccc2C)ccc1Cc1cn(C)c2ccc(NC(=O)OC3CCCC3)cc12,"nuclei count, normalised",[1]; [3],110%
same,"nuclei count, normalised",[1]; [4],108%
same,"nuclei count, normalised",[1]; [5],113%
same,"nuclei count, normalised",[1]; [6],103%
same,"nuclei count, normalised",[1]; [7],105%
same,"nuclei count, normalised",[1]; [8],89.5%
same,"nuclei count, normalised",[1]; [9],113%
same,"nuclei count, normalised",[1]; [10],108%
same,"nuclei count, normalised",[1]; [11],111%
same,"nuclei count, normalised",[1]; [12],108%
same,"nuclei count, normalised",[1]; [13],105%
same,"nuclei count, normalised",[1]; [14],92.4%
same,"p53-positive nuclei, normalised",[2]; [15],-0.138% (inactive)
same,"p53-positive nuclei, normalised",[2]; [16],0.119% (inactive)
same,"p53-positive nuclei, normalised",[2]; [17],-0.133% (inactive)
same,"p53-positive nuclei, normalised",[2]; [18],-0.0165% (inactive)
same,"p53-positive nuclei, normalised",[2]; [19],0.0919% (inactive)
same,"p53-positive nuclei, normalised",[2]; concentration not given here,-0.151% (inactive)
same,"p53-positive nuclei, normalised",[2]; [20],-0.0129%
same,"p53-positive nuclei, normalised",[2]; [21],-0.0637%
same,"p53-positive nuclei, normalised",[2]; [22],0.0356%
same,"p53-positive nuclei, normalised",[2]; [23],-0.167%
same,"p53-positive nuclei, normalised",[2]; [24],0.0472%
same,"p53-positive nuclei, normalised",[2]; [25],0.0267%
CCCCC/C=C\C/C=C\CCCC/C=C\CCCC(=O)O,"nuclei count, normalised",[1]; [8],97.6%
same,"nuclei count, normalised",[1]; [14],96%
same,"p53-positive nuclei, normalised",[2]; concentration not given here,-0.0366% (inactive)
same,"p53-positive nuclei, normalised",[2]; [25],0.0071%
Cc1ccc(B(O)O)cc1,"nuclei count, normalised","[1]; measured here: cell number at 24 h, Library stock concentration: 46 uM",105%
same,"nuclei count, normalised","[1]; measured here: cell number at 24 h, Library stock concentration: 278 uM",101%
same,"nuclei count, normalised","[1]; measured here: cell number at 24 h, Library stock concentration: 1.67 mM",110%
same,"nuclei count, normalised",[1]; [7],110%
same,"nuclei count, normalised","[1]; measured here: cell number at 48 h, Library stock concentration: 46 uM",109%
same,"nuclei count, normalised","[1]; measured here: cell number at 48 h, Library stock concentration: 278 uM",102%
same,"nuclei count, normalised","[1]; measured here: cell number at 48 h, Library stock concentration: 1.67 mM",112%
same,"nuclei count, normalised",[1]; [13],112%
same,"p53-positive nuclei, normalised",[2]; Library stock concentration: 46 uM,-0.0277% (inactive)
same,"p53-positive nuclei, normalised",[2]; Library stock concentration: 278 uM,-0.207% (inactive)
same,"p53-positive nuclei, normalised",[2]; Library stock concentration: 1.67 mM,-0.181% (inactive)
same,"p53-positive nuclei, normalised",[2]; [19],-0.0402% (inactive)
same,"p53-positive nuclei, normalised","[2]; measured here: p53 positive nuclei at 24 h, Library stock concentration: 46 uM",-0.0986%
same,"p53-positive nuclei, normalised","[2]; measured here: p53 positive nuclei at 24 h, Library stock concentration: 278 uM",-0.148%
same,"p53-positive nuclei, normalised","[2]; measured here: p53 positive nuclei at 24 h, Library stock concentration: 1.67 mM",-0.218%
same,"p53-positive nuclei, normalised",[2]; [24],-0.0984%
COc1cccc2c(C)cc(N3CCC[C@H]3CO)nc12,"nuclei count, normalised",[1]; [8],96.3%
same,"nuclei count, normalised",[1]; [14],98.1%
same,"p53-positive nuclei, normalised",[2]; concentration not given here,-0.0398% (inactive)
same,"p53-positive nuclei, normalised",[2]; [25],0.0977%
COc1ccc(CNc2nc(N3CCCC3CO)ncc2C(=O)NCc2ncccn2)cc1Cl (configuration not stated),"nuclei count, normalised",[1]; [6],112%
same,"nuclei count, normalised",[1]; [12],104%
same,"p53-positive nuclei, normalised",[2]; [18],-0.102% (inactive)
same,"p53-positive nuclei, normalised",[2]; [23],-0.198%
CCc1cnn2c(NCc3ccc[n+]([O-])c3)cc(N3CCCCC3CCO)nc12 (configuration not stated),"nuclei count, normalised",[1]; [3],30.2%
same,"nuclei count, normalised",[1]; [4],27.8%
same,"nuclei count, normalised",[1]; [5],24.5%
same,"nuclei count, normalised",[1]; [6],27.3%
same,"nuclei count, normalised",[1]; [7],30.5%
same,"nuclei count, normalised",[1]; [9],20.4%
same,"nuclei count, normalised",[1]; [10],19.3%
same,"nuclei count, normalised",[1]; [11],16.3%
same,"nuclei count, normalised",[1]; [12],18.9%
same,"nuclei count, normalised",[1]; [13],20.6%
same,"p53-positive nuclei, normalised",[2]; [15],51.1% (active)
same,"p53-positive nuclei, normalised",[2]; [16],35% (inactive)
same,"p53-positive nuclei, normalised",[2]; [17],42% (inactive)
same,"p53-positive nuclei, normalised",[2]; [18],36.1% (inactive)
same,"p53-positive nuclei, normalised",[2]; [19],26.7% (inactive)
same,"p53-positive nuclei, normalised",[2]; [20],9.51%
same,"p53-positive nuclei, normalised",[2]; [21],6.74%
same,"p53-positive nuclei, normalised",[2]; [22],7.45%
same,"p53-positive nuclei, normalised",[2]; [23],8.9%
same,"p53-positive nuclei, normalised",[2]; [24],2.01%
CCCCCCCCCCCCCC=CC(O)C(CO)N(C)C (configuration not stated),"nuclei count, normalised","[1]; measured here: cell number at 24 h, Library stock concentration: 500 nM",120%
same,"nuclei count, normalised","[1]; measured here: cell number at 24 h, Library stock concentration: 1.5 uM",110%
same,"nuclei count, normalised","[1]; measured here: cell number at 24 h, Library stock concentration: 4.6 uM",117%
same,"nuclei count, normalised","[1]; measured here: cell number at 24 h, Library stock concentration: 13.7 uM",108%
same,"nuclei count, normalised","[1]; measured here: cell number at 24 h, Library stock concentration: 41 uM",110%
same,"nuclei count, normalised","[1]; measured here: cell number at 24 h, Library stock concentration: 123 uM",122%
same,"nuclei count, normalised","[1]; measured here: cell number at 24 h, Library stock concentration: 370 uM",122%
same,"nuclei count, normalised","[1]; measured here: cell number at 24 h, Library stock concentration: 1.111 mM",118%
same,"nuclei count, normalised","[1]; measured here: cell number at 24 h, Library stock concentration: 3.333 mM",102%
same,"nuclei count, normalised",[1]; [7],35.8%
same,"nuclei count, normalised","[1]; measured here: cell number at 48 h, Library stock concentration: 500 nM",115%
same,"nuclei count, normalised","[1]; measured here: cell number at 48 h, Library stock concentration: 1.5 uM",109%
same,"nuclei count, normalised","[1]; measured here: cell number at 48 h, Library stock concentration: 4.6 uM",107%
same,"nuclei count, normalised","[1]; measured here: cell number at 48 h, Library stock concentration: 13.7 uM",107%
same,"nuclei count, normalised","[1]; measured here: cell number at 48 h, Library stock concentration: 41 uM",110%
same,"nuclei count, normalised","[1]; measured here: cell number at 48 h, Library stock concentration: 123 uM",114%
same,"nuclei count, normalised","[1]; measured here: cell number at 48 h, Library stock concentration: 370 uM",116%
same,"nuclei count, normalised","[1]; measured here: cell number at 48 h, Library stock concentration: 1.111 mM",112%
same,"nuclei count, normalised","[1]; measured here: cell number at 48 h, Library stock concentration: 3.333 mM",109%
same,"nuclei count, normalised",[1]; [13],22.2%
same,"p53-positive nuclei, normalised",[2]; Library stock concentration: 500 nM,-0.17% (inactive)
same,"p53-positive nuclei, normalised",[2]; Library stock concentration: 1.5 uM,-0.126% (inactive)
same,"p53-positive nuclei, normalised",[2]; Library stock concentration: 4.6 uM,-0.0366% (inactive)
same,"p53-positive nuclei, normalised",[2]; Library stock concentration: 13.7 uM,-0.121% (inactive)
same,"p53-positive nuclei, normalised",[2]; Library stock concentration: 41 uM,-0.00454% (inactive)
same,"p53-positive nuclei, normalised",[2]; Library stock concentration: 123 uM,-0.0524% (inactive)
same,"p53-positive nuclei, normalised",[2]; Library stock concentration: 370 uM,0.0673% (inactive)
same,"p53-positive nuclei, normalised",[2]; Library stock concentration: 1.111 mM,-0.00344% (inactive)
same,"p53-positive nuclei, normalised",[2]; Library stock concentration: 3.333 mM,-0.0281% (inactive)
same,"p53-positive nuclei, normalised",[2]; [19],3.77% (inactive)
same,"p53-positive nuclei, normalised","[2]; measured here: p53 positive nuclei at 24 h, Library stock concentration: 500 nM",-0.148%
same,"p53-positive nuclei, normalised","[2]; measured here: p53 positive nuclei at 24 h, Library stock concentration: 1.5 uM",-0.148%
same,"p53-positive nuclei, normalised","[2]; measured here: p53 positive nuclei at 24 h, Library stock concentration: 4.6 uM",-0.148%
same,"p53-positive nuclei, normalised","[2]; measured here: p53 positive nuclei at 24 h, Library stock concentration: 13.7 uM",-0.019%
same,"p53-positive nuclei, normalised","[2]; measured here: p53 positive nuclei at 24 h, Library stock concentration: 41 uM",-0.0213%
same,"p53-positive nuclei, normalised","[2]; measured here: p53 positive nuclei at 24 h, Library stock concentration: 123 uM",-0.148%
same,"p53-positive nuclei, normalised","[2]; measured here: p53 positive nuclei at 24 h, Library stock concentration: 370 uM",-0.0899%
same,"p53-positive nuclei, normalised","[2]; measured here: p53 positive nuclei at 24 h, Library stock concentration: 1.111 mM",-0.0918%
same,"p53-positive nuclei, normalised","[2]; measured here: p53 positive nuclei at 24 h, Library stock concentration: 3.333 mM",-0.0113%
same,"p53-positive nuclei, normalised",[2]; [24],3.53%
